PubChem BioAssay AID1159580 (chemical genetic matrix, 2015)
Among all 5,500 compounds or so, about 2,000 (36%) were called active. Roughly 18% stayed inconclusive and do not appear here. Cut-off read from the data, not from the text of the source: active = normalized growth mostly below about 0.91 (no sharp cut-off); inconclusive = no clear call, values can overlap the other calls; inactive = mostly above about 0.92. Some of the results follow.

Test: chemical genetic growth profiling, strain panel (AID 1159580);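 note: tested at 20 µM; growth read once vehicle control cultures reached saturation at 30 °C; 1 = growth at the plate median or of vehicle wells; lower values mean less growth of the strain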
Conditions: S. cerevisiae deletion strains, growth OD

Measured: normalized growth

CCCN(CCC)CCc1ccc(O)c(O)c1
inactive: locus YAL040C, strain CLN3, stronger effect = lower value 1.03 | locus YCL061C, strain MRC1 (second series), stronger effect = lower value 1 | locus YDR363W, strain ESC2, stronger effect = lower value 1.04 | locus YER002W, strain NOP16, stronger effect = lower value 1.01 | locus YGR078C, strain PAC10, stronger effect = lower value 0.992 | locus YMR263W, strain SAP30, stronger effect = lower value 0.995 | locus YNL153C, strain GIM3, stronger effect = lower value 1 | locus YNL175C, strain NOP13, stronger effect = lower value 0.997 | locus YNL197C, strain WHI3, stronger effect = lower value 1 | locus YNL224C, strain SQS1, stronger effect = lower value 0.994 | locus YNL322C, strain KRE1, stronger effect = lower value 1.02 | locus YOR083W, strain WHI5 (second series), stronger effect = lower value 1.01 | locus YPL241C, strain CIN2, stronger effect = lower value 1
